Compounds without any hit were thinned out: in the full panel of roughly 79,000, 15% have a hit. Active and inactive are the calls of the source. No stated cut-off is given here; in the data, active means growth inhibition above about 70%; inactive means the rest.
Assays:
[1] = NCI Yeast Anticancer Drug Screen. Data for the rad50 strain (AID 155);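 further: 0% = growth of vehicle-only cultures of the same strain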; conditions: S. cerevisiae rad50 strain growth inhibition; at 50.0 µM; active compounds read high
Summary of the method: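 Inhibition values express reduced yeast growth in compound-treated cultures relative to vehicle-treated controls.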

[2] = NCI Yeast Anticancer Drug Screen. Data for the mec2-1 strain (AID 157); conditions: S. cerevisiae mec2-1 strain, at 50.0 µM, active compounds read high
Summary of the method: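 Test agents were screened against the mec2-1 yeast strain, with defined DNA repair or cell cycle alteration. Growth was scored as inhibition against vehicle-only controls.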

[3] = NCI Yeast Anticancer Drug Screen. Data for the sgs1 mgt1 strain (AID 161);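 further: 0% = growth of cultures given vehicle only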; conditions: S. cerevisiae sgs1 mgt1 strain, at 50.0 µM, active compounds read high
Summary of the method: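 Mutant yeast exposed to compound; growth scored against vehicle-only wells.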

[4] = NCI Yeast Anticancer Drug Screen. Data for the cln2 rad14 strain (AID 165);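 further: 0% = growth equal to vehicle treated cultures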; conditions: S. cerevisiae cln2 rad14 strain, at 50.0 µM, active compounds read high
Summary of the method: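 Growth of compound-exposed yeast (cln2 rad14 genotype) measured and expressed as inhibition relative to vehicle.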

[5] = NCI Yeast Anticancer Drug Screen. Data for the bub3 strain (AID 167); conditions: S. cerevisiae bub3 mutant strain, at 50.0 µM, active compounds read high
Summary of the method: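 Steps: expose the mutant yeast strain to compound; grow alongside vehicle-treated cultures; measure growth; express inhibition against the vehicle cultures.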

[6] = NCI Yeast Anticancer Drug Screen. Data for the mlh1 rad18 strain (AID 175); conditions: S. cerevisiae mlh1 rad18 strain growth inhibition; at 50.0 µM; active compounds read high
Summary of the method: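 In this whole-cell yeast screen, a strain with altered DNA damage repair is challenged with compound, and its growth is measured against matched vehicle-treated controls.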

Measured: growth inhibition

O=C(O)C(=N\Nc1ccccc1)/C(=N\Nc1ccccc1)C(=O)O
inactive: [1] 30.7% | [2] -6.25% | [3] 33.9% | [4] 21.8% | [5] 24.2% | [6] 7.3%

O=C(COc1ccc(Cl)cc1Cl)Nc1ccc2ccccc2c1
inactive: [1] 49.4% | [2] 46% | [3] 59.4% | [4] 18.9% | [5] 54.5% | [6] 36.7%

Cc1ccc(CC(=O)C(=O)O)c([N+](=O)[O-])c1
inactive: [1] -9.7% | [2] 38.1% | [3] 4.5% | [4] -23.6% | [5] -17.9% | [6] 8.2%

N#Cc1cccc(Nc2ccccc2SSc2ccccc2Nc2cccc(C#N)c2)c1
inactive: [1] 13.1% | [2] 7.6% | [3] 17.5% | [4] -7.4% | [5] 3.95% | [6] 12.8%

C#CCn1cc(F)c(=O)n(CC#C)c1=O
inactive: [1] -50.2% | [2] -30.8% | [3] -4.55% | [4] -33.9% | [5] -0.05% | [6] -2.05%

O=C(NCc1ccccc1)C1C2CCC(C2)C1C(=O)NCc1ccccc1 (stereo unspecified)
inactive: [1] -0.85% | [2] 50.8% | [3] -1.95% | [4] -2.35% | [5] 22.9% | [6] -6.35%

Cn1nc2ccc([N+](=O)[O-])cc2[n+]1[O-]
inactive: [1] 28.4% | [2] -2.45% | [3] -2.8% | [4] -19.4% | [5] 0.05% | [6] -17.2%

Cc1c(C(C)c2[nH]c3ccccc3c2C)[nH]c2ccccc12
inactive: [1] 8.1% | [2] 0.45% | [3] -11.6% | [4] 4.45% | [5] 17.4% | [6] -13.6%

c1ccc(-c2ccccc2NC2=NCCO2)cc1
inactive: [1] 6.55% | [2] -2.8% | [3] 2.2% | [4] -25.1% | [5] 11.4% | [6] 5.7%

COC(=O)[C@]1(C)CCC[C@@]2(C)C1CC[C@@]13C=C(C(C)C)[C@@H](CC1=O)CC23 (stereo partly specified)
inactive: [1] 10.7% | [2] 4.7% | [3] -1.7% | [4] 32.7% | [5] 26.4% | [6] 19.1%

CCCNC(=O)OCC#CCOC(=O)NCCC
inactive: [1] 2.5% | [2] -4.15% | [3] 15.4% | [4] -38.5% | [5] 12.5% | [6] -6.1%

C[C@@H]1CN[C@@H](C)CN1
inactive: [1] -35.2% | [2] -30.3% | [3] -17.4% | [4] -8.25% | [5] -0.6% | [6] 3.8%

Cc1ccc(S(=O)(=O)NC(=O)Nc2c(-c3nc4ccccc4s3)[n+]([O-])c3ccccc3[n+]2[O-])cc1
inactive: [1] 27.8% | [2] 5.5% | [3] 15.2% | [4] 30.4% | [5] 10.1% | [6] 18.9%

CCOC(=O)c1cc(-c2ccccc2)c(-c2ccccc2)c(-c2ccccc2)c1-c1ccccc1
inactive: [1] 28.4% | [2] 9.15% | [3] 19.6% | [4] 18.3% | [5] 2.75% | [6] 14.6%

Cc1nc2ccccc2nc1CC(=O)c1ccccc1
inactive: [1] 43.3% | [2] 15.3% | [3] 48% | [4] 18.5% | [5] 54.4% | [6] 43.5%

O=C1CC(c2ccccc2)C(c2ccccc2)C1 (stereo unspecified)
inactive: [1] 6% | [2] 0.45% | [3] 4.2% | [4] 4.2% | [5] -24.1% | [6] -0.25%

O=C(Nc1ccccc1[N+](=O)[O-])OCCOc1ccccc1
inactive: [1] 1.65% | [2] 21.2% | [3] 6.8% | [4] -7.2% | [5] 30.8% | [6] -9.85%

CC(=O)OCCS(=O)(=O)c1c(Cl)c(Cl)c(Cl)c(Cl)c1Cl
active: [1] 95.7% | [2] 97.4% | [3] 98.9% | [4] 93.8% | [5] 95.7% | [6] 97.8%

CCNc1nnc(-c2nsc3ccccc23)s1
inactive: [1] -12.7% | [2] -36.1% | [3] -10.1% | [4] -11.5% | [5] -27.5% | [6] -18.9%

CC(=O)c1cccc(NC(=O)C(=O)C(C2OC(=O)c3ccccc32)[N+](=O)[O-])c1 (stereo unspecified)
inactive: [1] 5.45% | [2] 11.6% | [3] 17.6% | [4] 11.4% | [5] 3.2% | [6] 8.5%

CCCCS(=O)(=O)CCC(N)C(=O)O (stereo unspecified)
inactive: [1] -3.45% | [2] -9.45% | [3] 2.6% | [4] -36.2% | [5] -4.75% | [6] -11.5%

COc1ccc(C2(c3ccc(OC)cc3)c3ccccc3Cc3c(OC)cccc32)cc1
inactive: [1] -1.55% | [2] 16.7% | [3] -5.65% | [4] 2.8% | [5] -11.2% | [6] 6.4%

COc1cc(C(=O)Nc2cccc(Cl)c2Cl)cc(OC)c1OC
inactive: [1] -7.45% | [2] -13.6% | [3] 12% | [4] 21.2% | [5] 18% | [6] 10.9%

O=C(CCC(=O)Nc1cccc([N+](=O)[O-])c1)CC(=O)c1ccc(Cl)cc1
inactive: [1] -26.6% | [2] -4% | [3] -7.9% | [4] -25% | [5] -12.1% | [6] -23.3%

CC(=O)N1CCC23C(=O)CC4C(=CCOC5CC(=O)N(c6ccccc62)C3C54)C1 (stereo unspecified)
inactive: [1] -19.1% | [2] -23.9% | [3] -4.5% | [4] 8.9% | [5] 3.55% | [6] -4.8%

C=CCc1oc(C)nc1CCCC
inactive: [1] 0.2% | [2] -0.1% | [3] 16.7% | [4] 27.4% | [5] 5.85% | [6] 23.3%

Cc1nc(C)c(N2CCN(S(N)(=O)=O)CC2)c(=O)[nH]1
inactive: [1] -70.3% | [2] -26.9% | [3] -30.8% | [4] 6.6% | [5] 3.4% | [6] -21.8%

Cc1ccc(/C=N/NC(N)=O)cc1
inactive: [1] 25.6% | [2] 15.8% | [3] 12.3% | [4] 10.4% | [5] 17.2% | [6] -3.85%

O=C(OCc1ccccc1CN1CCOCC1)c1ccccc1
inactive: [1] 2.55% | [2] 16.4% | [3] 9.5% | [4] -11.9% | [5] -15.8% | [6] 8.3%

O=C(/C=C/CBr)NC(Cc1ccccc1)C(=O)O (stereo unspecified)
inactive: [1] -1.45% | [2] -8.6% | [3] -18.1% | [4] -4% | [5] 15.6% | [6] -4.2%

CCOC1NC(=O)c2ccccc21 (stereo unspecified)
inactive: [1] 22.1% | [2] 6.15% | [3] 5.85% | [4] 22.2% | [5] 19.1% | [6] 12.8%

COc1cc2c(oc(=O)c3c4occc4cc(OC)c23)c2cccc(OCc3ccccc3)c12
inactive: [1] 2% | [2] 14.9% | [3] -11.8% | [4] 8.35% | [5] -20.9% | [6] 3.85%

CCCCCN(CCCCC)CC(O)c1ccc2cc3c(nc2c1)CCCC3 (stereo unspecified)
inactive: [1] 6.2% | [2] 10.2% | [3] 26.9% | [4] 5.25% | [5] -7.2% | [6] 1.5%

COc1ccc(S(=O)(=O)N(CC(=O)O)c2ccccc2)cc1
inactive: [1] -19.3% | [2] -6% | [3] -4.35% | [4] -6.15% | [5] -7.75% | [6] -0.7%

O=C(O)c1cccc(C#Cc2ccccc2)c1
inactive: [1] 16.7% | [2] 5.25% | [3] 12.5% | [4] -15.4% | [5] 4.55% | [6] 25.1%

O=C(NC(C(=O)O)c1ccccc1)c1ccc([N+](=O)[O-])cc1 (stereo unspecified)
inactive: [1] 8.2% | [2] 10.1% | [3] 13.4% | [4] -0.6% | [5] 31.6% | [6] 11.6%

N/N=C(\N)SCc1ccc(N=C=S)cc1
inactive: [1] -4.8% | [2] 6.85% | [3] 17.4% | [4] 18.9% | [5] 16.5% | [6] 15.5%

O=C1C(=O)c2ccccc2C(O)=C1Br
inactive: [1] 27.9% | [2] 39.4% | [3] 49.4% | [4] -61% | [5] 28.4% | [6] 29.8%

Cc1n[nH]c(=O)[nH]c1=O
inactive: [1] -25.2% | [2] -24.8% | [3] -2.7% | [4] 3.45% | [5] -0.85% | [6] 2.55%

COC(=O)CCC(N)C(=O)NC(Cc1ccccc1)C(=O)NC(C)C(=O)NC1C(O)OC(CO)C(O)C1O (stereo unspecified)
inactive: [1] 3.95% | [2] 15.8% | [3] 4.75% | [4] -0.65% | [5] -7.6% | [6] -5.6%

CC1=CCC(CC(=O)O)C1(C)C (stereo unspecified)
inactive: [1] 10.2% | [2] 2.05% | [3] -2.85% | [4] 4.3% | [5] 6.55% | [6] -5%

Reference: PubChem BioAssay (NCI)
